Our source for the binding signal values is PMC7862700, “An all-to-all approach to the identification of sequence-specific readers for epigenetic DNA modifications on cytosine”.

What all share (assay): DAPPL (digital affinity profiling via proximity ligation, sequencing); 10 mM Tris-HCl pH 7.5, 50 mM NaCl, 1 mM DTT, 4% glycerol, room temperature, 30 min; GST-TFs on glutathione beads, 16-mer random dsDNA library, 0.1% formaldehyde crosslink after washing; high values mean tight binding
What all share (conditions): protein: recombinant; tags: N-terminal GST; dsDNA, one strand shown

In assay [1] the target is T1, ELK1 (Homo sapiens, UniProt P19419 1-428).
T1 sequence: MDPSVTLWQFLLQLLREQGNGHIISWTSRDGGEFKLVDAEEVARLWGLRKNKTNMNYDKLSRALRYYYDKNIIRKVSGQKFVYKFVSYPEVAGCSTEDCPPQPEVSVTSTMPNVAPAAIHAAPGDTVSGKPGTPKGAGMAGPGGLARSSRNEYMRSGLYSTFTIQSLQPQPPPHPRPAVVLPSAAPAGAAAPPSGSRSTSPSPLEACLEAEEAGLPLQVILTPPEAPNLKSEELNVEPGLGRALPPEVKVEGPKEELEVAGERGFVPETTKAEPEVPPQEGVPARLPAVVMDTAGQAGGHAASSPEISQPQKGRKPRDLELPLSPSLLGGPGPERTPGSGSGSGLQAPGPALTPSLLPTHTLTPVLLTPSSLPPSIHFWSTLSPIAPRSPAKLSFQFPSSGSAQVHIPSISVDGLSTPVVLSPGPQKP
A digest of the protocol:
(§1)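 Each value of binding signal is a hexamer's read frequency for a factor divided by the same hexamer's frequency in the tag-only sample. Barcoded, bead-captured GST fusions of human transcription factors made in yeast were pooled with that sample and incubated with 200 nmole of a random double-stranded 16-mer DNA library in Tris/NaCl/DTT/glycerol buffer at room temperature for 30 min. Washing, 0.1% formaldehyde crosslinking, proximity ligation, PCR and Illumina NextSeq500 sequencing followed.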

Assay [2] concerns the target T2, GABPA (Homo sapiens, UniProt Q06546 1-454).
T2 sequence: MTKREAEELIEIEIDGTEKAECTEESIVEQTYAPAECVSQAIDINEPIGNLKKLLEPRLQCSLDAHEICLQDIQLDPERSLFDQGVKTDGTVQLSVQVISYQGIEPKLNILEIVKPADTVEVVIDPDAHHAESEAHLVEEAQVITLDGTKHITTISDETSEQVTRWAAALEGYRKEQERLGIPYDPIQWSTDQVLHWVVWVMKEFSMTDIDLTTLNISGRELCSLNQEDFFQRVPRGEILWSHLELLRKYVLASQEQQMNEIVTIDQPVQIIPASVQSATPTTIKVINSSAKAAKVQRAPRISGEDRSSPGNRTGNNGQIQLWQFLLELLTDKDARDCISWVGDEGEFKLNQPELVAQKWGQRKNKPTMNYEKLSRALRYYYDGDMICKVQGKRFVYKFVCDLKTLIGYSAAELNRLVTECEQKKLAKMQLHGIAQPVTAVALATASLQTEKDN
An outline of the steps:
as §1

The target of assay [3] is T3, ERG (Homo sapiens, UniProt P11308 1-479).
T3 sequence: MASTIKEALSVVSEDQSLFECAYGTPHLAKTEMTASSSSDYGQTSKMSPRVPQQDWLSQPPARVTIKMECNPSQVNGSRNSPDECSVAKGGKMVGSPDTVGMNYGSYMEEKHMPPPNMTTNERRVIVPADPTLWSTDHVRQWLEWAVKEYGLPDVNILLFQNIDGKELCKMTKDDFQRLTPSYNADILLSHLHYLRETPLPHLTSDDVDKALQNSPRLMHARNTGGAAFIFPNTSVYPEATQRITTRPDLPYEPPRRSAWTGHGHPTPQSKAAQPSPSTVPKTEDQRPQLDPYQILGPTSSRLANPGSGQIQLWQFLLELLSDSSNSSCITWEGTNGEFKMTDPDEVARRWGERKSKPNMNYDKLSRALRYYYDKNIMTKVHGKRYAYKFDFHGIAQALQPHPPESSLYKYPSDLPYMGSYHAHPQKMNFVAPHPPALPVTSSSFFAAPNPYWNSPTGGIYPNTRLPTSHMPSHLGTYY
A digest of the protocol: as §1

Assay [4] has as its target ELF1 (Homo sapiens, UniProt P32519 1-619). A digest of the protocol:
as §1

Assay [5] addresses SPIB (Homo sapiens, UniProt Q01892 1-262). A digest of the protocol:
as §1

The target of assay [6] is ETV5 (Homo sapiens, UniProt P41161 1-510). An outline of the steps:
as §1

For assay [7], the target named is T4, SPIC (Homo sapiens, UniProt Q8N5J4 1-248).
T4 sequence: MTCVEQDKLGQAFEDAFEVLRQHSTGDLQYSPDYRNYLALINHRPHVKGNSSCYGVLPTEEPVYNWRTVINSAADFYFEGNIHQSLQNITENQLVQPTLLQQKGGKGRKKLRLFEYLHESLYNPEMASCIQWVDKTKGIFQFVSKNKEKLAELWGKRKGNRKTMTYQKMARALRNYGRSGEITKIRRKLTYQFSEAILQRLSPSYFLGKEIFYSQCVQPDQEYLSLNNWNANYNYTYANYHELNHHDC
A digest of the protocol:
as §1

Assay [8] deals with ELF4 (Homo sapiens, UniProt Q99607 1-663). A digest of the protocol: as §1
Sequence of ELF4 (Q99607 whole entry): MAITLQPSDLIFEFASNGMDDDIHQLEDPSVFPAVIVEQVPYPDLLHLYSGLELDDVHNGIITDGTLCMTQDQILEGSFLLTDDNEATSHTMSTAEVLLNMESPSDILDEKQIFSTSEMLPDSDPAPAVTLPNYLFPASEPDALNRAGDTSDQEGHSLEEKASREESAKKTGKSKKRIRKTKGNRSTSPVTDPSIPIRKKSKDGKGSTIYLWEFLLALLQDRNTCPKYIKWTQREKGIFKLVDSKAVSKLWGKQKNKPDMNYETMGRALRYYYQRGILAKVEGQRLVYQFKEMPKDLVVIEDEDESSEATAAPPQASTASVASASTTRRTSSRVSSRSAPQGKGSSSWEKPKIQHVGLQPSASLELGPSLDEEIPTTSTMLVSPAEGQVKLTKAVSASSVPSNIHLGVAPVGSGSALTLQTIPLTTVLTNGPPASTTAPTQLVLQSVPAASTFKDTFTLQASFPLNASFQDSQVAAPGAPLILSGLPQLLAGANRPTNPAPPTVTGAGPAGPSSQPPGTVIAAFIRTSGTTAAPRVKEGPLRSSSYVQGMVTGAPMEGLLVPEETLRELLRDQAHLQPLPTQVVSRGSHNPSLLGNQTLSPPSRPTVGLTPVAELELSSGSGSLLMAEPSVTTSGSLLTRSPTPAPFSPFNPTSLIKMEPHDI
Assay [9] concerns the target T5, ELK4 (Homo sapiens, UniProt P28324-2 1-405).
T5 sequence: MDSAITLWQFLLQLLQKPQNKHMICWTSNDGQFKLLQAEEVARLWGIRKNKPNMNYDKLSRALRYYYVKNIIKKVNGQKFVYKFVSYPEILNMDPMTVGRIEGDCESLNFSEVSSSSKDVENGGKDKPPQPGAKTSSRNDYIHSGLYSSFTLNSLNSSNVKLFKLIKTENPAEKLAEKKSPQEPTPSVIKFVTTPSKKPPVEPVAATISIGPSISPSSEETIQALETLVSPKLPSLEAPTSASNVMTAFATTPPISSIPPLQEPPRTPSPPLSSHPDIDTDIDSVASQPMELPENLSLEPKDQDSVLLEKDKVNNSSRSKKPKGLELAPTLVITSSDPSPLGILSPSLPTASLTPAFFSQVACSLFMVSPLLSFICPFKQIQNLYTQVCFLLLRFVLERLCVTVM
An outline of the steps: as §1

For assay [10], the target named is T6, ELF3 (Homo sapiens, UniProt P78545 1-371).
T6 sequence: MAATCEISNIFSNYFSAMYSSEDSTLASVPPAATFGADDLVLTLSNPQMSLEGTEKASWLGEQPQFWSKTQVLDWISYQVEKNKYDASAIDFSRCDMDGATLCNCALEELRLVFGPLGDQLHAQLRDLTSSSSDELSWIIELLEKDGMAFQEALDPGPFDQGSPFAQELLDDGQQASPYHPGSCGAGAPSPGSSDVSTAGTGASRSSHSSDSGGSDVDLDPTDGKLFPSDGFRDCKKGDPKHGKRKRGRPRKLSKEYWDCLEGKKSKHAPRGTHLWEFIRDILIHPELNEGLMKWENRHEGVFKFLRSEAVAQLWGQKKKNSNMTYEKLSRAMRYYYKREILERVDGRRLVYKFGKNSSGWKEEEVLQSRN
A digest of the protocol: as §1

Assay [11] concerns the target ETV1 (Homo sapiens, UniProt P50549 1-477). An outline of the steps:
as §1

In assay [12] the target is T7, ERF (Homo sapiens, UniProt P50548 1-548).
T7 sequence: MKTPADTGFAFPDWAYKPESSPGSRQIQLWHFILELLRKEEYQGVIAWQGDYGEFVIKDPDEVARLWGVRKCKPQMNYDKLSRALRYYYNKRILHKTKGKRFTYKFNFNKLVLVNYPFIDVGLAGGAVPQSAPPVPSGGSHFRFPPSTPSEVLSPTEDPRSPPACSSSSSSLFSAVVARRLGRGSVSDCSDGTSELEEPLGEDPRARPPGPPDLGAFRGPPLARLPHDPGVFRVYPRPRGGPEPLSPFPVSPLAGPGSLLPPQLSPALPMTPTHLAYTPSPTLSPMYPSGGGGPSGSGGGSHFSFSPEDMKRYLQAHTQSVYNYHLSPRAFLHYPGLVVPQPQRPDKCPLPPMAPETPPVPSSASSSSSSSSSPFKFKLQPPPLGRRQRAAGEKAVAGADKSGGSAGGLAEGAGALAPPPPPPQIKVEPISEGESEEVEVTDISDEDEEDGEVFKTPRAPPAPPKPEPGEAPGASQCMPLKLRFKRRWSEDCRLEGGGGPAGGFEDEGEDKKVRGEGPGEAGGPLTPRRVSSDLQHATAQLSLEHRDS
An outline of the steps: as §1

The target in assay [13] is T8, ETV3L (Homo sapiens, UniProt Q6ZN32 1-361).
T8 sequence: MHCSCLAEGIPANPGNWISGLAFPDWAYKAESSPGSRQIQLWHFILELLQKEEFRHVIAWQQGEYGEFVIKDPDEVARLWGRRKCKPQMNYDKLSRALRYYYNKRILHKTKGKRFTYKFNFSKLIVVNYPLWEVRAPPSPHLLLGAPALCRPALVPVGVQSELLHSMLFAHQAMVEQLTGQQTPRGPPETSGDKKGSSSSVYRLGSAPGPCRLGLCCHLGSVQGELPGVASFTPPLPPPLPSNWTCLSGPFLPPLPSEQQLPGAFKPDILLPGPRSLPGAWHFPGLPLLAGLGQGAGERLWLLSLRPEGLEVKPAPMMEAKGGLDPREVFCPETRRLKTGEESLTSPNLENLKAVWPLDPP
A digest of the protocol:
as §1

Assay [14] addresses T9, ETV7 (Homo sapiens, UniProt Q9Y603 1-341).
T9 sequence: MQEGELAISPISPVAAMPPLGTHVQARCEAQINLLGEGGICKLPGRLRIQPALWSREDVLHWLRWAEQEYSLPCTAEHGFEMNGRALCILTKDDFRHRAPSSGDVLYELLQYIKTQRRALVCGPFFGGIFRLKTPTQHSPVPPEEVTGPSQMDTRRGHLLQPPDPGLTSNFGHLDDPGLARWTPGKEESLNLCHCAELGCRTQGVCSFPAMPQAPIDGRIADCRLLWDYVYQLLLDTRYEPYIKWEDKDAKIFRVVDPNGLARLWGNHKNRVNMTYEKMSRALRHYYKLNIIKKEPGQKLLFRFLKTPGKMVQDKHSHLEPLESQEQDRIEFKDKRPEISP
A digest of the protocol:
as §1

Assay [15] has as its target ETV6 (Homo sapiens, UniProt P41212 1-452). An outline of the steps: as §1

Sequence of ETV5 (P41161 whole entry): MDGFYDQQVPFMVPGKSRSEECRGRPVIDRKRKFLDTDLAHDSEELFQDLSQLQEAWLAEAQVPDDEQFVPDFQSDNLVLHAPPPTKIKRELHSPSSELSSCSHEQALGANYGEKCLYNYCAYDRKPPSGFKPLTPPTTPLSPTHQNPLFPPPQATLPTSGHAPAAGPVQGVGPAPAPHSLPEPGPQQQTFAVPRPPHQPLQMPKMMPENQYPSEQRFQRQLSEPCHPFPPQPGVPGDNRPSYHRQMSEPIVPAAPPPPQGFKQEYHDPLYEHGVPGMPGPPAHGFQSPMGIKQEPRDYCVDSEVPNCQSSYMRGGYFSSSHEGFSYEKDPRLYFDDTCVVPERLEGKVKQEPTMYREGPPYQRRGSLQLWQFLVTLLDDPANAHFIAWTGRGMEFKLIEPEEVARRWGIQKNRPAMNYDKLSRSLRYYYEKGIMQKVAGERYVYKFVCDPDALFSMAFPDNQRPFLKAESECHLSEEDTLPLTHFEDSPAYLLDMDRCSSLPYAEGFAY
Sequence of ELF1 (P32519 whole entry): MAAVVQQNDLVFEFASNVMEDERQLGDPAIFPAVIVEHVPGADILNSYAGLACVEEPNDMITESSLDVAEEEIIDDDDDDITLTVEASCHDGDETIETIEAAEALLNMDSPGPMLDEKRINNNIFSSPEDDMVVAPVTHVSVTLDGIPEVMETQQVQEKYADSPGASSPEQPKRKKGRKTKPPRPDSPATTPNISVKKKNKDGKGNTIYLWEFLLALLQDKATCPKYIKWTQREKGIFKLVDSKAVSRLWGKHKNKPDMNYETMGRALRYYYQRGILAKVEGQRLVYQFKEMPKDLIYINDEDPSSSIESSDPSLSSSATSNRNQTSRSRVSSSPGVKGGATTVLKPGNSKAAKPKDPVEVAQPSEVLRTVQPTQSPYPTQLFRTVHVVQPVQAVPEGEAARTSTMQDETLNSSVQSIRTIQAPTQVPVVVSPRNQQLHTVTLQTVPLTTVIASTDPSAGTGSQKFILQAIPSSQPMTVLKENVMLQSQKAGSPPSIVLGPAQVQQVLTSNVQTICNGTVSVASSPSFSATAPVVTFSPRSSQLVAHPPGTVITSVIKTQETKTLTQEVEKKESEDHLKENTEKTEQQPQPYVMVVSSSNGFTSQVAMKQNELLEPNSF
Sequence of SPIB (Q01892 whole entry): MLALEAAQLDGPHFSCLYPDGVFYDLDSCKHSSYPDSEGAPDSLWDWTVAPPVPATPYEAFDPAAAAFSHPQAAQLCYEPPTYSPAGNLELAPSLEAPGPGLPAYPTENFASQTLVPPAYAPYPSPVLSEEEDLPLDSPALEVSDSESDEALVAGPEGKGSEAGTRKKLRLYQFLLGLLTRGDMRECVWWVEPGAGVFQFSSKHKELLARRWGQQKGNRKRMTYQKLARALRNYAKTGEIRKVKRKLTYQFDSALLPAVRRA
Sequence of ETV1 (P50549 whole entry): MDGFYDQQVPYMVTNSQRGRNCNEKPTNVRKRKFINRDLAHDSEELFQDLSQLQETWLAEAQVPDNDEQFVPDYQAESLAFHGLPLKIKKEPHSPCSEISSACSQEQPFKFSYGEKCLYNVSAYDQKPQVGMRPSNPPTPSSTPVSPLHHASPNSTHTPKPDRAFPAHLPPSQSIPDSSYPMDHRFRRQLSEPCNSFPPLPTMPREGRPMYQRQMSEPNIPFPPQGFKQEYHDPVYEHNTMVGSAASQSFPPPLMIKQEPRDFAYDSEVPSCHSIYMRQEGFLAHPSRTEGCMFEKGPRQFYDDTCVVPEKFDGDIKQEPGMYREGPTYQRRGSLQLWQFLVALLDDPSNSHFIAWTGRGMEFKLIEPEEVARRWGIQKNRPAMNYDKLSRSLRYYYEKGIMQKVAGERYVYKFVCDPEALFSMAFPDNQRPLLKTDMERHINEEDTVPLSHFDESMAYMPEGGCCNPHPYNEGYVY
Sequence of ETV6 (P41212 whole entry): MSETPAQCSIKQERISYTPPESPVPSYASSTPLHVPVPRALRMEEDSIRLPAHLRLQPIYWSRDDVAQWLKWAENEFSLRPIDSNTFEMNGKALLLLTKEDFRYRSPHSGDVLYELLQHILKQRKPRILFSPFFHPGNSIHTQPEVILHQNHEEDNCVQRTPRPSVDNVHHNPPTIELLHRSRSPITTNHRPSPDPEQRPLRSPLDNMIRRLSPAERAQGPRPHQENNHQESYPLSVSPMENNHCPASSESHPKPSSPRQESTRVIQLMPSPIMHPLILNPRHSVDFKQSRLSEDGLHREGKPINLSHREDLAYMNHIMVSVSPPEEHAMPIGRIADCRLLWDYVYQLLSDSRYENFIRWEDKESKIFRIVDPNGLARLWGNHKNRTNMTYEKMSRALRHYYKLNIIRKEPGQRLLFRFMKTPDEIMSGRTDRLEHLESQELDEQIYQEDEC

In the case of GGGGCT, the binding signal was 1.09 fold enrichment (6-mer frequency, TF over GST control) in assay [1]; 1.11 fold enrichment (6-mer frequency, TF over GST control) in [2]; 1.01 fold enrichment (6-mer frequency, TF over GST control) in assay [3]; 1.04 fold enrichment (6-mer frequency, TF over GST control) in [4]; 1.03 fold enrichment (6-mer frequency, TF over GST control) in [5]; 1.04 fold enrichment (6-mer frequency, TF over GST control) in [6]. Moreover, the binding signal in assay [7] is 1.01 fold enrichment (6-mer frequency, TF over GST control); in [8] it was 1.1 fold enrichment (6-mer frequency, TF over GST control); in assay [9], 1.14 fold enrichment (6-mer frequency, TF over GST control); in assay [10] it was 1.01 fold enrichment (6-mer frequency, TF over GST control); in assay [11] it was 1.11 fold enrichment (6-mer frequency, TF over GST control); in [12], 1.06 fold enrichment (6-mer frequency, TF over GST control). The binding signal in assay [13] was 1.22 fold enrichment (6-mer frequency, TF over GST control); in assay [14] it was 1.06 fold enrichment (6-mer frequency, TF over GST control); in assay [15], 1.04 fold enrichment (6-mer frequency, TF over GST control).
